ChEMBL document CHEMBL1201862, “PubChem BioAssay data set” (2004)
Among all 400,000 compounds or so, about 2,100 (0.53%) were called active. Not shown: some 14% with an inconclusive outcome. No rule for the calls is given here. This excerpt belongs to a sample that is enriched for actives.

target: Ataxin-2 (Homo sapiens) (UniProt Q99700); assay: qHTS for Inhibitors of ATXN expression.; assay type: functional
Sequence (Q99700 whole entry): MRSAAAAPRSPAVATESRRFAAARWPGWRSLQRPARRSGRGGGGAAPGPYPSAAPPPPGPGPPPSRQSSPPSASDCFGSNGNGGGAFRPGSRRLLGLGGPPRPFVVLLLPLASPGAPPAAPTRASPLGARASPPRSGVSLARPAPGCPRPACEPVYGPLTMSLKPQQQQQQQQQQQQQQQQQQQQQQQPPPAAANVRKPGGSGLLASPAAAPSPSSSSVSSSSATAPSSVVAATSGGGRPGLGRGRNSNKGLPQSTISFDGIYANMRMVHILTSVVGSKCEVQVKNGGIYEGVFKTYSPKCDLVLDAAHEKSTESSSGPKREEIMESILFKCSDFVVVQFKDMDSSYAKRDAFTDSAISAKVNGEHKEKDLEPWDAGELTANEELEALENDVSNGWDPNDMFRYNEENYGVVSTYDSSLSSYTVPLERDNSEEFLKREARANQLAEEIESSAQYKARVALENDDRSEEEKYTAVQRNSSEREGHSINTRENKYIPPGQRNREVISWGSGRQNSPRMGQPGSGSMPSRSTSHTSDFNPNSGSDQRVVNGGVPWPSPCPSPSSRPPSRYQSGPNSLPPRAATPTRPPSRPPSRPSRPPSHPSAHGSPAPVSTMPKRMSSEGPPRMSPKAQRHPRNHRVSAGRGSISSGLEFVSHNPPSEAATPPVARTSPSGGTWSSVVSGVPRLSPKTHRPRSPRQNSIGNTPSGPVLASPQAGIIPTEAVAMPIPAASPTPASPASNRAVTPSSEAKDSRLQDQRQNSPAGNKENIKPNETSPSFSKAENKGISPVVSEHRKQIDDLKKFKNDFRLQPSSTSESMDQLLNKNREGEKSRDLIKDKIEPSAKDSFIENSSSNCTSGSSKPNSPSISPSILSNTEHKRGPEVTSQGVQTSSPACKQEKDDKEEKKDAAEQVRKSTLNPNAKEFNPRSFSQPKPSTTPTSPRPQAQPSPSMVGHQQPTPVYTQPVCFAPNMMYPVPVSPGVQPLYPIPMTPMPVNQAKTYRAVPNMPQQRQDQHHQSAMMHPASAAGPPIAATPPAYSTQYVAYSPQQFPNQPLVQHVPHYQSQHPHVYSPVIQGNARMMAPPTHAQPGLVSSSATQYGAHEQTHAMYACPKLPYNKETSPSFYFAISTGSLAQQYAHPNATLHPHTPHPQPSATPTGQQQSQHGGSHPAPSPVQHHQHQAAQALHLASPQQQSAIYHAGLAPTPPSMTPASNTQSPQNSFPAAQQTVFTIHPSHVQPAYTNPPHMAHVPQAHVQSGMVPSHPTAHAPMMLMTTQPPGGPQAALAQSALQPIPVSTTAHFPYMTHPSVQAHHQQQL

| Compound | Potency |
| --- | --- |
| Cc1c(-c2ccccc2)cnc2c(C)cccc12 | inactive |
| O=c1oc2c(CN3CCOCC3)c(O)ccc2cc1-c1ccccc1 | inactive |
| CCC(C)n1c(=N)c(C(=O)NCc2ccco2)cc2c(=O)n3cc(C)ccc3nc21 (configuration not stated) | inactive |
| CC(C)NC(=O)COCc1cc(-c2ccc3c(c2)OCO3)on1 | inactive |
| Cc1ccc(NCc2nnc(SCC(=O)O)n2-c2ccc(C)cc2)cc1 | inactive |
| Fc1ccc(NC(S)=Nc2nccs2)cc1 | inactive |
| COc1ccc(-c2csc(NC(=O)CSc3nnnn3C)n2)c(OC)c1 | inactive |
| Cc1ccn2c(Nc3ccc(C(C)C)cc3)c(-c3cccnc3)nc2c1 | 39.8 µM (active) |
| FC(F)Oc1ccc(/C=N/NC(=S)Nc2cc(C(F)(F)F)ccc2Cl)cc1 | 39.8 µM (active) |
| O=C(CC1C(=O)NCCN1C(=O)Nc1ccccc1)Nc1ccc(F)cc1 (configuration not stated) | inactive |
| COc1ccc(NC2=C(C(C)=O)C(c3ccc(OC)cc3)C(C(C)=O)C(C)(O)C2)cc1 (configuration not stated) | inactive |
| C[N+]1(CN2C(=O)C3C4C=CC(C4)C3C2=O)CCCCC1 (configuration not stated) | inactive |
| Cc1cc(C)c(C(=O)CSc2nc(C)cc(C)c2C(N)=O)c(C)c1 | inactive |
| COc1ccc(C2=CC(c3cccc(C)c3)n3nnnc3N2)cc1 (configuration not stated) | inactive |
| O=c1oc2cc(O)ccc2c2ccccc12 | inactive |
| Cc1cc(O)c(C(=O)/C=C/c2c(F)c(F)c(F)c(F)c2F)c(=O)o1 | inactive |
| O=C(OCC(=O)N1CCC(Cc2ccccc2)CC1)c1ccccc1F | inactive |
| COc1cc(/C=C2\COC/C(=C\c3ccc(O)c(OC)c3)C2=O)ccc1O | 31.6 µM (active) |
| C=CCn1c(N)c(C(=O)NCC2CCCO2)c2nc3ccccc3nc21 (configuration not stated) | inactive |
| CCCCCn1c(=O)[nH]c2cc(C(=O)NCCCN3CCCCC3C)ccc2c1=O (configuration not stated) | inactive |
| C[C@H]1CN([C@@H](C)CO)S(=O)(=O)c2ccc(Br)cc2O[C@@H]1CN(C)Cc1cccc(F)c1 | 25.1 µM (active) |
| O=C1CCCC(O)=C1C1C2=C(CCCC2=O)OC2=C1C(=O)CCC2 | inactive |
| CCOc1ccc(C(=O)COC(=O)Cn2[nH]c(=O)c3ccccc3c2=O)cc1 | inactive |

| Compound | Potency |
| --- | --- |
| CCOc1ccccc1NC(=O)/C=C/C(N)=O | 39.8 µM (active) |
| Cc1nc(-c2ccc(S(=O)(=O)Nc3cccc(S(N)(=O)=O)c3)s2)cs1 | inactive |
| CC(C)(C)NC(=O)Cn1c(SCC(=O)NC2CC2)nc2ccccc21 | inactive |
| Cc1ccc2nc3c(cc2c1)c(NC(=O)c1ccco1)nn3CC(C)C | inactive |
| Cc1ccccc1OCC(=O)N(Cc1ccco1)c1c(N)n(Cc2ccccc2)c(=O)[nH]c1=O | inactive |
| Cc1[nH]c2ccccc2c1C(c1ccccc1)c1cccs1 (configuration not stated) | 39.8 µM (active) |
| COC(=O)/C(=C1/Oc2cc(C)oc(=O)c2S1)C(F)(F)F | 20 µM (active) |
| Nc1c(C(=O)N2CCCC2)sc2nc(-c3ccccc3)ccc12 | inactive |
| CCCCC[C@@H](/C=C/C1C(=O)C=C[C@H]1C/C=C\CCCC(=O)OC)OC(C)=O (some centres not stated) | 35.5 µM (active) |
| CCOc1ccc(CN(C)CC(=O)Nc2cccc3ccccc23)cc1OC | inactive |
| Cc1nc2ccccc2c(=O)n1/N=C/c1ccc(O)c(O)c1O | inactive |
| O=C(O)CCCCCNS(=O)(=O)c1ccc2c3c(cccc13)C(=O)N2 | inactive |
| N#Cc1ccc(CN2CCN(C(=O)c3cc(Cl)c4c(c3)OCCO4)CC2)cc1 | inactive |
| CCCn1c(=N)c(C#N)cc2c(=O)n3ccccc3nc21 | inactive |
| O=c1c2ccccc2oc2cc(NCCCn3ccnc3)ccc12 | inactive |
| Fc1ccc(-n2c(-c3cccs3)nc3nc4ccccc4nc32)cc1 | inactive |
| CC1(C)C(=O)Nc2ccccc2N1C(=O)COC(=O)Cc1ccc(Cl)c(Cl)c1 | inactive |
| CCOC(=O)c1sc(NC(=O)c2nc3nc(C)cc(C(F)F)n3n2)c(C(=O)OC)c1C | inactive |
| Cc1cc(C)cc(-n2c(SCC(N)=O)nc3c(oc4ccccc43)c2=O)c1 | 22.4 µM (active) |
| COc1ccc(-c2cc(CNC(=O)CCl)on2)cc1 | 15.8 µM (active) |
| Cc1cc(-c2ccnc(-n3ncc(C(=O)NCC4COCCO4)c3C3CC3)n2)c(C)s1 (configuration not stated) | inactive |
| COc1ccc(-c2cc(C(F)(F)F)n3nc(C(=O)NCCCN4CCOCC4)cc3n2)cc1 | inactive |
| CCSc1ccccc1C(=O)Nc1nc(O)c2ccccc2n1 | inactive |

| Compound | Potency |
| --- | --- |
| COc1ccc(CC(=O)Nc2cccc(-c3nnc(-c4ccccc4)o3)c2)cc1OC | 10 µM (active) |
| CC(C)(C)c1cc(C(=O)NN)n(Cc2ccc(F)cc2)n1 | inactive |
| COc1ccc(N/C=C2/C(=O)N(c3cccc(C)n3)C(=O)c3ccccc32)c(OC)c1 | inactive |
| CC(Sc1nc[nH]n1)C(=O)Nc1cc(C(F)(F)F)ccc1Cl (configuration not stated) | inactive |
| Cn1c(-c2c(N)n(CCc3ccccc3)c3nc4ccccc4nc23)nc2ccccc21 | inactive |
| O=C(NC(Cc1ccccc1)C(=O)Oc1ccc2c(C(F)(F)F)cc(=O)oc2c1)OCc1ccccc1 (configuration not stated) | inactive |
| O=C(CCl)N(Cc1cccc([N+](=O)[O-])c1)c1cccc(Cl)c1 | 2.67 µM (active) |
| COc1ccc(C2=Nc3nc(-c4ccccc4)cn3C(c3ccc(OC)cc3)C2)cc1 (configuration not stated) | inactive |
| CCCCCCN1C=C/C(=C\C=C(C#N)C#N)c2ccccc21 | 20 µM (active) |
| CCNc1cccc2c1C(=O)N(C)C2=O | inactive |
| c1ccc(N/N=C(\Cc2ncc[nH]2)c2ccccc2)cc1 | inactive |
| O=C(NCc1ccccc1)c1cc2ccc(O)cc2oc1=O | inactive |
| COc1ccc(Cn2c(C(=O)O)c(CNCCc3ccco3)c3ccc(C)cc32)cc1 | 31.6 µM (active) |
| O=C(O)c1cc(Cl)ccc1-c1ccc(/C=C/c2cc(C(F)(F)F)nc(O)n2)o1 | inactive |
| COc1ccc(C2C=C(c3ccccc3)Nc3nnnn32)cc1 (configuration not stated) | inactive |
| N=C(NOC(=O)c1ccccc1)C(Cc1ccccc1)C(=O)NOC(=O)c1ccccc1 (configuration not stated) | 39.8 µM (active) |
| O=S(=O)(O)c1ccc(SCc2ccccc2)nc1 | inactive |
| Nc1[nH]c(C(=O)c2ccccc2)c(-c2ccc(F)cc2)c1C(=O)NCCc1c[nH]c2ccccc12 | 39.8 µM (active) |
| CC(C)C[C@H](NC(=O)c1[nH]cnc1C(=O)N[C@@H](Cc1ccccc1)C(=O)OC(C)(C)C)C(=O)OC(C)(C)C | 25.1 µM (active) |
| CCCCN1CCc2c1nc1ccc(Br)cc1c2N | 31.6 µM (active) |
| CNC(=O)OCc1nc(SSC(C)(C)C)n(C)c1COC(=O)NC | 23.8 µM (active) |
